From PubChem BioAssay (NCATS)
Records with an inconclusive call do not appear. Activity calls are given as the source filed them. Calls follow the shape of the dose curve; as a rule, active = well fitted inhibition curve with a large enough effect; inconclusive = small, poorly fitted or top-dose-only effect; inactive = flat fitted curve, though single readings scatter.

assay: qHTS for Inhibitors of Plasmodium falciparum (HB3) proliferation (AID 504318); also: nearly all actives have a fitted effect of over 60% in size; settings: P. falciparum HB3 in erythrocytes, SYBR Green DNA, 72 h; series mostly up to 7.21 µM
Text: Plasmodium falciparum is a virulent malarial parasite that kills 1-2 million people worldwide each year. Malaria not only inflicts tremendous suffering and morbidity on the human population, but has dramatically influenced the course of civilization with profound sociological and economic implications (Shah, S. 2010). Transmitted by mosquitoes, the sporozoite form of the parasite enters the blood stream to infect hepatocytes, where they become merozoites that infect red blood cells (erythrocytes). Within erythrocytes, merozoites begin a […] cycle of growth and division, after which the parasite is released to infect new red blood cells. Gametocytes, which form within erythrocytes as well, circulate in the bloodstream and are ingested by the mosquito, thereby completing the life cycle (see CDC website). To profile malarial lines for differential chemical responses and to identify inhibitors of malarial growth, an assay that measures P. falciparum growth and replication within erythrocytes was employed. This assay uses a DNA binding fluorescent dye (SYBR Green) to detect parasite DNA following cell lysis. Because mature erythrocytes lack DNA, only Plasmodium-derived DNA is detected. The P. falciparum line cp250, derived from a malarial isolate from Cambodia, (Mu, J., et al. 2010) was added to the panel of lines, Dd2, HB3, 7G8 and GB4 in this study. Laboratory of Assay Development and Screening Technology [ADST] and NIH Chemical Genomics Center [NCGC] Boston University, Chemistry Department, Center for Chemical Methodology and Library Development [CMLD-BU] NIH National Institute of Allergy and Infectious Diseases [NIAID]
ADST Assay Protocol Summary: The 1536-well SYBR Green viability assay was based on the method of Bennett et al (2004) and described previously in 1536-well format (Yuan J., et al. 2009). For screening 3 ul culture medium was dispensed into 1536 well black clear bottom plates (Aurora Biotechnologies) using a Multidrop Combi (Thermo Fisher Scientific Inc.), 23 nL compounds in DMSO were added by a pin transfer (Cleveland, P.H. and Koutz, P.J, 2005) using a pin tool-based delivery system (Kalypsys), and 5 ul of erythrocytes infected with P. falciparum one of five lines (cp250, Dd2, HB3, 7G8 or GB4, 0.3% parasitemia, 2.5% hematocrit final concentration) were added. The plates were incubated at 37C in a humidified incubator in 5% CO2 for 72 h, and 2 ul lysis buffer (20 mM Tris HCl, 10 mM EDTA, 0.16% saponin, 1.6% triton X, 10X SYBR Green I (supplied as 10,000X final concentration by Invitrogen) was added to each well. The plates were mixed for 25 sec with gentle shaking and incubated overnight at room temperature in the dark. The following morning, fluorescence intensity at 485(14) nm excitation and 535(25) nm emission wavelengths was measured on an EnVision (Perkin Elmer) plate reader. Plate reads were normalized relative to the control inhibitor (0.29 uM artemisinin) and vehicle (DMSO) wells present on each plate and then corrected by an algorithm using vehicle-only control plates at the beginning and end of the compound plate stack. References Shah, S. (2010). The Fever: how malaria has ruled humankind for 500,000 years. New York, Sarah Crichton Books. CDC web site, http://www.cdc.gov/malaria/about/biology/index.html Mu, J., Myers, R.A., Jiang, H., Liu, S., Ricklefs, S., Waisberg, M., Chotivanich, K., Wilairatana, P., Krudsood, S., White, N.J., et Plasmodium falciparum genome-wide scans for positive selection, recombination hot spots and resistance to antimalarial drugs Nature Genetics 2010, 42, pp 268-271 Bennett TN, Paguio, M., Gligorijevic, B., Seudieu, C., Kosar, A. D., Davidson, E., and Roepe, P. D. Novel, rapid, and inexpensive cell-based quantification of antimalarial drug efficacy Antimicrobial Agents Chemother. 2004, 48(5): pp 1807-10 Yuan J, Johnson RL, Huang RL, Wichterman J, Jiang HY, Hayton K, Fidock DA, Wellems TE, Inglese J, Austin CP, Su XZ. […]

Potency, inactive:
COC(=O)N[C@@H](c1ccco1)[C@]1(C(=O)OC)CCCC1=O
CC(=O)OC[C@H]1O[C@H](C#Cc2ccc(F)cc2F)C=C[C@H]1OC(C)=O
CC(=O)OC[C@H]1O[C@H](C#Cc2ccccc2)C=C[C@H]1O
COc1cccc(C(CC2=CCCCC2)NC(=O)C(F)(F)F)c1 (stereo not given)
COC(=O)N[C@@H](c1cccc(C)c1)[C@@H](C)[N+](=O)[O-]
COC[C@@H](OC(C)=O)[C@H]1OCc2ccccc2[C@@H]1C=Cc1ccccc1
CC1(OC(=O)CCc2ccccc2)C(=O)C=C2C=C(c3ccc(C#N)cc3)N(C(CO)CO)C=C2C1=O (stereo not given)
COCC=CC1=CC2=CC(=O)C(C)(OC(=O)c3cnc4ccccc4n3)C(=O)C2=CN1C1CC1 (stereo not given)
CC#CCN1C(=O)NC(c2ccccc2)C(C(=O)OCC)=C1c1ccccc1 (stereo not given)
Cc1cc2c(c(=O)o1)[C@H]1O[C@](c3ccsc3)(Cc3cc(C#N)ccc31)O2
C[C@H]1Cc2c(COc3ccccc3)nc3c(c2CO1)CN(C(=O)C1CCCCC1)CC3
COC1=CC2C(=O)C(C(c3ccccc3)C2C)C1(C)O (stereo not given)
COC(=O)C1=C(C(=O)OC)[C@@H]2N(C)c3ccccc3[C@@]23C[C@@H](C(=O)OC)N(C(=O)c2cccs2)C3=N1
C=CCOC(=O)N[C@@H](Cc1ccccc1)C(C(=O)OC)=C(C)NCc1ccccc1
C#CCCCON=C1C[C@@H](O)[C@H](O)[C@H]2[C@@H]3C(=O)N(C[C@@H]4CCCO4)C(=O)[C@@H]3CC[C@@H]12
COc1ccc(COC(=O)NN=C2C[C@@H](O)[C@@H](O)[C@@H]3[C@H]4C(=O)N(Cc5ccc6c(c5)OCO6)C(=O)[C@@H]4CC[C@H]23)cc1
Cn1c(-c2ccccc2)c(O)c(=O)c2ccccc21
C=CCOC(=O)C(C(C)=O)[C@@H](NC(=O)OC)c1cccs1 (stereo not given in full)
CC(C)=NOCc1ccc(-c2cn([C@@H]3COC[C@@H]3O)nn2)cc1
C[C@@H]1CC[C@H]2C(=O)O[C@@H](Cc3ccccc3)CN2[C@@H]1c1ccc(Br)cc1
CCOC(=O)NN=C1C[C@@H](O)[C@@H](O)[C@@H]2[C@H]3C(=O)N(C4CCCCC4)C(=O)[C@@H]3CC[C@H]12
CC(C)CON=C1C[C@@H](O)[C@@H](O)[C@@H]2[C@H]3C(=O)N(Cc4ccccc4)C(=O)[C@@H]3CC[C@@H]12
CCN1C(=O)N(C)C(c2ccccc2)C(C(=O)OC)=C1C (stereo not given)
CCN(CC)CCCN1C(=O)C2=C(C1=O)C1N(C)c3ccccc3[C@@]13C[C@@H](CO)N(C(=O)CCC(=O)OC)C3=N2 (stereo not given in full)
COC(=O)N[C@@H](c1ccco1)C(C(C)=O)C(=O)OC (stereo not given in full)
COC(=O)[C@H]1O[C@@H](c2c(OC)c(OC)c(C)c(OC)c2OC)[C@H](C)[C@@H](O)[C@@H]1C
COc1ccc([C@]23Cc4cc(OC)c(OC)cc4[C@H](O2)C2=C(CC4(CCCCC4)OC2=O)O3)cc1
CCCCS(=O)(=O)N1C2=NC3=C(C(=O)N(CCOC)C3=O)C3N(C)c4ccccc4[C@]23C[C@H]1CO (stereo not given in full)
CCOC(=O)N1C2=NC(C(=O)OC)=C(C(=O)OC)[C@@H]3Nc4ccccc4[C@]23C[C@H]1C(=O)OC
COc1cccc([C@@H]2[C@@H](C)CC[C@@H]3C(=O)NC[C@H](O)CN32)c1
COC(=O)N[C@@H](C=Cc1ccccc1)[C@@H](C)[N+](=O)[O-]
CCCCn1c(C)cc2c(c1=O)[C@H]1O[C@](c3ccsc3)(Cc3cc(OC)c(OC)cc31)O2
C=CC[C@@H]1C=CC(ON=CC[C@@H]2C=C[C@@H](OC(C)=O)[C@@H](COC(C)=O)O2)[C@H](CO)O1 (stereo not given in full)
CCCCCCCC1=CC2=CC(=O)C(C)(O)C(=O)C2=CN1CCCC (stereo not given)
CCC(=O)OC1(C)C(=O)C=C2C=C(CCCC(=O)OC)OC=C2C1=O (stereo not given)
O=C1CCCC=C1C(CCc1ccccc1)OC(=O)c1ccc(Br)cc1 (stereo not given)
COc1ccc([C@]23Cc4cc(C#N)ccc4[C@H](O2)C2=C(CC4(CCCCC4)OC2=O)O3)cc1
CC1(OC(=O)C2CCCC2)C(=O)C=C2C=C(c3ccsc3)N(C(CO)CO)C=C2C1=O (stereo not given)
C=CC[C@@H]1C=C[C@@H](Oc2ccc(OC)cc2)[C@H](COC(=O)c2ccc(Br)cc2)O1
N#Cc1ccc2c(c1)C[C@]1(c3ccsc3)Oc3c(c(=O)oc4ccccc34)[C@H]2O1
